Among the data in PubChem BioAssay (EPA / NIEHS) are outcome and AC50 values, retold here.

For assay [1], the target named is human Vitamin D Receptor (VDR), VDR (gene 7421) (UniProt P11473). The assay can be described thus: ATG_VDR_TRANS: Attagene TRANS-FACTORIAL HepG2 Assay for human Vitamin D Receptor (VDR) (AID 2283022; active means hit-call score of the fitted dose curve at least 0.9, where 1 is the maximum). In outline: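 HepG2 cells were transiently transfected with GAL4-UAS reporter units and a chimeric VDR-Gal4 construct, then dosed for 24 hours. Reporter mRNA was quantified by RT-PCR, fluorescent labeling, HpaI digestion and capillary electrophoresis; gain of signal analysed vs DMSO.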
human Vitamin D Receptor (VDR), VDR (gene 7421), sequence (P11473 whole entry, looked up, the tested form may be a part): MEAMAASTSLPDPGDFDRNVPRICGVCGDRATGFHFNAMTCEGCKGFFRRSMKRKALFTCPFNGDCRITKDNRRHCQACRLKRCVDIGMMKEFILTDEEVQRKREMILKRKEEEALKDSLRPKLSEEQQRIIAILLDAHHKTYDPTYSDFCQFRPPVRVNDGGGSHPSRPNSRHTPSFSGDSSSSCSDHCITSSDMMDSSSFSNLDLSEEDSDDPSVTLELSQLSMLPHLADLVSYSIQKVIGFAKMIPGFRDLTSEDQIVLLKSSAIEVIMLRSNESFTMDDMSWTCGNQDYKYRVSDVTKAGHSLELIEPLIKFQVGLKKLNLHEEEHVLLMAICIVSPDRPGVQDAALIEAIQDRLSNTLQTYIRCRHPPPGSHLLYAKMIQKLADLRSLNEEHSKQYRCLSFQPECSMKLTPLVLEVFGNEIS

Assay [2] in a line: BSK_3C_SRB: Viability Assessment in the BioMAP Diversity Plus: 3C Assay (AID 2283023).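 Further: fitted both ways against DMSO so a hit may be signal rise or drop.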 The conditions noted are these: primary human endothelial cells (HUVEC). Summed up: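 Human umbilical vein endothelial cells in the 3C system, treated 24 h. Total protein measured by 0.1% sulforhodamine B staining after 10% TCA fixation, read at 560 nm; bidirectional fit versus DMSO.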
Read-out in assay [3]: Matrix Metallopeptidase 1 (MMP1), MMP1 (gene 4312)
The assay can be described thus: BSK_BE3C_MMP1: BioMAP Diversity Plus: BE3C Assay for Matrix Metallopeptidase 1 (MMP1) Biomarker Activity (AID 2283024). The conditions noted are these: primary human bronchial epithelial cells; actives raise or lower the signal. Summed up: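 Dose cells, wait 24 h, run MMP1 ELISA; cells are human bronchial epithelial primaries. Both increases and decreases relative to DMSO counted.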

Assay [4] in a line: BSK_3C_Vis: BioMAP Diversity Plus: 3C Assay for Morphology Visualization (AID 2283025).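 Further: fitted both ways so gain or loss versus DMSO counts.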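 On AC50: light microscopy image of cell morphology used as background control.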 The conditions noted are these: primary human endothelial cells (HUVEC). Summed up:
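Endothelial cells from human umbilical vein were treated with test chemicals for 24 h and inspected by light microscopy for changes in cell conformation.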

Read-out in assay [5]: Pselectin, SELP (gene 6403)
Briefly: BSK_4H_Pselectin: BioMAP Diversity Plus: 4H Assay for Pselectin Biomarker Activity (AID 2283026). The conditions noted are these: primary human endothelial cells (HUVEC); actives raise or lower the signal. In outline:
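Human vascular endothelium from umbilical vein; P-selectin measured by ELISA at 24 h post-dose, with cytotoxicity checked by sulforhodamine B total-protein staining in parallel cultures (0.1% SRB after 10% TCA fixation, read at 560 nm).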

Assay [6] is described as follows: BSK_4H_SRB: Viability Assessment in the BioMAP Diversity Plus: 4H Assay (AID 2283027).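 Further: cells exposed to compound for 24 h before staining.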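 On AC50: curves fitted both ways versus DMSO so AC50 may be loss or gain.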 The conditions noted are these: primary human endothelial cells (HUVEC). Summed up:
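Human umbilical vein endothelial cells were dosed with chemical and, after 24 h, fixed with 10% TCA, stained with 0.1% sulforhodamine B, and read at 560 nm to give total protein as a cytotoxicity measure. Bidirectional fitting relative to DMSO control.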

Assay [7] in a line: BSK_BE3C_SRB: Viability Assessment in the BioMAP Diversity Plus: BE3C Assay (AID 2283028).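 On AC50: fitted both ways so AC50 may mark signal gain or loss versus DMSO.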 The conditions noted are these: primary human bronchial epithelial cells. Summed up: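 Human bronchial epithelial primary cells in confluent culture, 24 h after chemical dosing; total protein by 0.1% SRB staining after 10% TCA fixation, read at 560 nm. Bidirectional fitting versus DMSO baseline.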

Read-out in assay [8]: Thrombomodulin, THBD (gene 7056)
The assay can be described thus: BSK_3C_Thrombomodulin: BioMAP Diversity Plus: 3C Assay for Thrombomodulin Biomarker Activity (AID 2283029). The conditions noted are these: primary human endothelial cells (HUVEC); actives raise or lower the signal. In outline:
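Thrombomodulin ELISA, human primary HUVEC, 24 h post-dose; data fitted in both directions relative to DMSO.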

Read-out in assay [9]: Urokinase-type plasminogen activator receptor (uPAR), PLAUR (gene 5329)
The assay can be described thus: BSK_4H_uPAR: BioMAP Diversity Plus: 4H Assay for Urokinase-type plasminogen activator receptor (uPAR) Biomarker Activity (AID 2283030). The conditions noted are these: primary human endothelial cells (HUVEC); actives raise or lower the signal. Summed up:
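Human umbilical vein endothelial cells in the 4H system, 24 h after chemical dosing. Cell-surface uPAR measured by ELISA, fitted in both directions versus DMSO; cytotoxicity checked by SRB total protein in parallel cultures.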

Read-out in assay [10]: Vascular endothelial growth factor receptor 2 (Homo sapiens) (UniProt P35968)
Briefly: BSK_4H_VEGFRII: BioMAP Diversity Plus: 4H Assay for Vascular endothelial growth factor receptor 2 (VEGFR2) Biomarker Activity (AID 2283031). The conditions noted are these: primary human endothelial cells (HUVEC); actives raise or lower the signal. In outline: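 Primary human umbilical vein endothelial cells (4H system), 24 h exposure; cell-surface VEGFR2 measured by ELISA. Bidirectional fitting versus DMSO; cytotoxicity checked in parallel by SRB total-protein staining.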

Read-out in assay [11]: Human Leukocyte Antigen - DR isotype (HLADR), HLA-DRA (gene 3122)
Briefly: BSK_BE3C_HLADR: BioMAP Diversity Plus: BE3C Assay for Human Leukocyte Antigen - DR isotype (HLADR) Biomarker Activity (AID 2283032). The conditions noted are these: primary human bronchial epithelial cells; actives raise or lower the signal. Summed up:
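Signal came from an ELISA for HLA-DR in human bronchial epithelial primary cells harvested 24 h after treatment; gain- and loss-of-signal fitting used DMSO controls as reference.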

Read-out in assay [12]: Vascular cell adhesion molecule 1 (VCAM1), VCAM1 (gene 7412)
Briefly: BSK_4H_VCAM1: BioMAP Diversity Plus: 4H Assay for Vascular cell adhesion molecule 1 (VCAM1) Biomarker Activity (AID 2283033).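 Further: cell-surface VCAM-1 protein measured by ELISA.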 The conditions noted are these: primary human endothelial cells (HUVEC); actives raise or lower the signal. Summed up:
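Endpoint derived from bidirectional fitting against DMSO controls of VCAM-1 ELISA signal in umbilical vein endothelial cells sampled at 24 h following treatment.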

Read-out in assay [13]: Interferon-gamma inducible Protein 10 (IP10), CXCL10 (gene 3627)
The assay can be described thus: BSK_BE3C_IP10: BioMAP Diversity Plus: BE3C Assay for Interferon-gamma inducible Protein 10 (IP10) Biomarker Activity (AID 2283034). The conditions noted are these: primary human bronchial epithelial cells; actives raise or lower the signal. In outline: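 Using primary human bronchial epithelial cultures, the assay captures IP-10 by ELISA one day (24 h) after exposure. Parallel SRB staining of total protein flags overt cytotoxicity. Fits run bidirectionally relative to DMSO.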

Read-out in assay [14]: Monokine induced gamma interferon (MIG), CXCL9 (gene 4283)
The assay can be described thus: BSK_BE3C_MIG: BioMAP Diversity Plus: BE3C Assay for Monokine induced gamma interferon (MIG) Biomarker Activity (AID 2283035).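 Further: MIG protein measured by ELISA in BE3C cultures after 24 h of dosing.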 The conditions noted are these: primary human bronchial epithelial cells; actives raise or lower the signal. In outline:
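ELISA read-out of MIG in human lung bronchial epithelial primary cultures, 24 h post-dosing. Bidirectional curve fit vs DMSO baseline.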

Read-out in assay [15]: Transforming growth factor beta 1 (TGFb1), TGFB1 (gene 7040)
Briefly: BSK_BE3C_TGFb1: BioMAP Diversity Plus: BE3C Assay for Transforming growth factor beta 1 (TGFb1) Biomarker Activity (AID 2283036;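 further: TGF-b1 protein level measured by ELISA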). The conditions noted are these: primary human bronchial epithelial cells; actives raise or lower the signal. Summed up: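 In this human primary bronchial epithelial system, an ELISA quantified TGF-b1 one day after dosing. Endpoint changes in either direction were fitted relative to DMSO.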

Read-out in assay [16]: Plasminogen activator inhibitor-1 (PAI1), SERPINE1 (gene 5054)
The assay can be described thus: BSK_BE3C_PAI1: BioMAP Diversity Plus: BE3C Assay for Plasminogen activator inhibitor-1 (PAI1) Biomarker Activity (AID 2283037). The conditions noted are these: primary human bronchial epithelial cells; actives raise or lower the signal. Summed up:
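PAI-1 biomarker levels in treated human bronchial epithelial cells are determined by ELISA at 24 h. Both increases and decreases relative to DMSO are fitted.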

Read-out in assay [17]: urokinase plasminogen activator (uPA), PLAU (gene 5328)
Briefly: BSK_BE3C_uPA: BioMAP Diversity Plus: BE3C Assay for urokinase plasminogen activator (uPA) Biomarker Activity (AID 2283038).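 Further: uPA protein level quantified by ELISA in cell cultures; uPA read one day after compound addition.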 The conditions noted are these: primary human bronchial epithelial cells; actives raise or lower the signal. In outline:
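Primary human bronchial epithelial cells, uPA measured by ELISA 24 h after dosing. Bidirectional change relative to DMSO; cytotoxicity checked in parallel cultures by sulforhodamine B total-protein staining.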

Read-out in assay [18]: Urokinase-type plasminogen activator receptor (uPAR), PLAUR (gene 5329)
The assay can be described thus: BSK_BE3C_uPAR: BioMAP Diversity Plus: BE3C Assay for Urokinase-type plasminogen activator receptor (uPAR) Biomarker Activity (AID 2283039).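 Further: cells exposed to compound for one day before measurement.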 The conditions noted are these: primary human bronchial epithelial cells; actives raise or lower the signal. Summed up:
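A uPAR ELISA serves as the readout, taken 24 h after treating primary human bronchial epithelial cells. Responses in either direction are fitted against DMSO, which defines baseline activity.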

Read-out in assay [19]: Interleukin-6 (IL6), IL6 (gene 3569)
Briefly: BSK_CASM3C_IL6: BioMAP Diversity Plus: CASM3C Assay for Interleukin-6 (IL6) Biomarker Activity for (AID 2283040). The conditions noted are these: primary human coronary artery smooth muscle cells; actives raise or lower the signal.

Read-out in assay [20]: Tissue plasminogen activator (tPA), PLAT (gene 5327)
Briefly: BSK_BE3C_tPA: BioMAP Diversity Plus: BE3C Assay for Tissue plasminogen activator (tPA) Biomarker Activity (AID 2283041).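 Further: tPA level quantified by ELISA one day after compound addition.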 The conditions noted are these: primary human bronchial epithelial cells; actives raise or lower the signal. Summed up:
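Bidirectional curve fitting relative to DMSO defined activity, with tPA detected by ELISA in chemically treated human bronchial epithelial primary cells at 24 hours.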

Each structure is given as a SMILES string. Results filed as inconclusive are left out. Activity calls are given as the source filed them. How the source made its calls, unless noted: active means hit-call score of the fitted dose curve at least 0.9, where 1 is the maximum; inactive means score below 0.9.

For the molecule `CCCCCOC(=O)COc1cc(N2C(=O)C3=C(CCCC3)C2=O)c(F)cc1Cl`, the molecule was classed as inactive in [1], in assay [2], in assay [3], in assay [4], in assay [5] and in assay [6]. The outcome in assay [7], in assay [8], in assay [9], in assay [10], in [11] and in [12] was inactive. The result in assay [13], in assay [14], in assay [15], in assay [16], in assay [17] and in assay [18] was inactive. Besides, the outcome in [19] and in [20] was inactive.

On to `CC1(C)C(C=C(Cl)Cl)C1C(=O)OCc1cccc(Oc2ccccc2)c1` (stereo not drawn), for which the call in assay [1], in assay [3], in assay [5], in [6], in [7] and in assay [9] was inactive. Also, the outcome in assay [10], in [11], in assay [12], in assay [13], in [14] and in assay [15] was inactive. For the same molecule, the outcome in assay [17], in assay [18] and in assay [20] was inactive. Moreover, the concentration at half-maximal activity (AC50) in [2] was 6.15 µM (active); in assay [4], 20 µM (active); in [19] it was 6.26 µM (active).

As to `COC(=O)c1c(Cl)nn(C)c1S(=O)(=O)NC(=O)Nc1nc(OC)cc(OC)n1`, the outcome in [1], in [2], in [3], in assay [4], in assay [5] and in assay [6] was inactive. For the same molecule, the outcome in [7], in assay [9], in [10], in assay [11], in assay [12] and in assay [13] was inactive. The result in [14], in [15], in assay [17], in [18], in [19] and in assay [20] was inactive.

With `Cc1nn(C)c(Oc2ccccc2)c1C=NOCc1ccc(C(=O)OC(C)(C)C)cc1`, the molecule was classed as inactive in assay [1], in assay [10], in assay [12], in assay [14], in assay [15] and in assay [17]. The result in assay [18], in assay [19] and in assay [20] was inactive. Also, the AC50 is 9.91 µM (active) in assay [2]; 4.59 µM (active) in assay [3]; 15.2 µM (active) in assay [4]; 12.9 µM (active) in [5]; 16.3 µM (active) in assay [6]; 12 µM (active) in assay [7]. Moreover, the AC50 in [9] is 30.6 µM (active); in assay [11] it was 0.814 µM (active); in assay [13], 11.7 µM (active); in assay [16] it was 7.02 µM (active).

Turning to `COc1nc(C)nc(NC(=O)NS(=O)(=O)c2ccccc2OCCCl)n1`, the outcome in assay [1], in assay [2], in [3], in [4], in [5] and in assay [6] was inactive. Moreover, the outcome in [7], in [9], in assay [10], in [11], in assay [12] and in assay [13] was inactive. Also, the result in assay [14], in assay [15], in assay [16], in assay [17], in assay [18] and in assay [19] was inactive. Moreover, in assay [20], the outcome was inactive.

For `C#CCOC(=O)[C@@H](C)Oc1ccc(Oc2ncc(Cl)cc2F)cc1`, the result in assay [1], in [2], in assay [3], in [4], in assay [5] and in assay [6] was inactive. Moreover, the result in assay [7], in assay [8], in assay [9], in assay [10], in assay [11] and in assay [12] was inactive. The outcome in assay [13], in [14], in [15], in assay [17], in [18] and in assay [19] was inactive. Also, in assay [20], the outcome was inactive.
